According to ChEMBL document CHEMBL1961873, “Compounds: GSK PKIS; Assays: Nanosyn kinase panel” (2012):

Key:
[1] = target: Ribosomal protein S6 kinase alpha-6 (Homo sapiens) (UniProt Q9UK32); conditions: at 1 µM;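 note: each value is a mean inhibition of RSK4 from a GSK PKIS panel screen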
[2] = target: T1, Serine/threonine-protein kinase Sgk1 (Homo sapiens) (UniProt O00141); conditions: at 0.1 µM
T1 sequence (whole entry): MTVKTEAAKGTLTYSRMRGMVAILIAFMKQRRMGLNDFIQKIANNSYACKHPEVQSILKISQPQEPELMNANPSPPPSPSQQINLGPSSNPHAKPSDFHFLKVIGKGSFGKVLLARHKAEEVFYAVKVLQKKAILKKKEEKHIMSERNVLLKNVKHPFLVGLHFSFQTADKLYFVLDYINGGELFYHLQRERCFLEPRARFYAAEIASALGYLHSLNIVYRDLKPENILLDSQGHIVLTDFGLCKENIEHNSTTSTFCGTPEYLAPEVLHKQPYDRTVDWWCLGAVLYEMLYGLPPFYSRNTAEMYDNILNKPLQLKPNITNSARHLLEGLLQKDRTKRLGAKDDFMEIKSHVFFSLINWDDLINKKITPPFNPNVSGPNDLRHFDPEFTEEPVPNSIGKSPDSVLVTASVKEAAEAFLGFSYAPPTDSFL

[3] = target: T1, Serine/threonine-protein kinase Sgk1 (Homo sapiens); conditions: at 1 µM
[4] = target: T2, Serine/threonine-protein kinase Sgk2 (Homo sapiens) (UniProt Q9HBY8); conditions: at 0.1 µM
T2 sequence (whole entry): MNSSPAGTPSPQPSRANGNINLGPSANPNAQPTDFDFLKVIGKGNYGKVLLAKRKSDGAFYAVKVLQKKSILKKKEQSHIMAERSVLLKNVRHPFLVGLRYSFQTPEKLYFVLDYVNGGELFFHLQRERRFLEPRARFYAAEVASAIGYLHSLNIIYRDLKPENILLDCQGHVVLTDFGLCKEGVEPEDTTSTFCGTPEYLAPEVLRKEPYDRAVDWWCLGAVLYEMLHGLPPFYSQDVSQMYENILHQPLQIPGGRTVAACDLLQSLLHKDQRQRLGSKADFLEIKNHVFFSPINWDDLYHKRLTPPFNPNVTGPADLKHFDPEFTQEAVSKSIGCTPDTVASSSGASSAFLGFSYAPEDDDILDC

[5] = target: T2, Serine/threonine-protein kinase Sgk2 (Homo sapiens); conditions: at 1 µM
[6] = target: T3, Serine/threonine-protein kinase Sgk3 (Homo sapiens) (UniProt Q96BR1); conditions: at 0.1 µM
T3 sequence (whole entry): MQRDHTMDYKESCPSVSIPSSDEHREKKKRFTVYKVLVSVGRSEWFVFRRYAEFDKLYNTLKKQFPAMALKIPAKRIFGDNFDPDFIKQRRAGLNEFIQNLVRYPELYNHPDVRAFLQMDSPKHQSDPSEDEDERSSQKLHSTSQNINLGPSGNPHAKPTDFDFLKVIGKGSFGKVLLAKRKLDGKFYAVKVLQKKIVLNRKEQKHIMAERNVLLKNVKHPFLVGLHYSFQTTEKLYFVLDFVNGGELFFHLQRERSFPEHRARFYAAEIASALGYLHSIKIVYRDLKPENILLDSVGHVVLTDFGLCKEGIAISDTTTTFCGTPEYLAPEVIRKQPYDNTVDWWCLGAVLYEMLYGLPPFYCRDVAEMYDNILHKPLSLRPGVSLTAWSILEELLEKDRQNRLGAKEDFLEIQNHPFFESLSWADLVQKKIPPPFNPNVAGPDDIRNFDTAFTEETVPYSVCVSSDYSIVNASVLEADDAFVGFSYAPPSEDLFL

[7] = target: T3, Serine/threonine-protein kinase Sgk3 (Homo sapiens); conditions: at 1 µM
[8] = target: 5'-AMP-activated protein kinase catalytic subunit alpha-1 (Homo sapiens) (UniProt Q13131); conditions: at 0.1 µM
5'-AMP-activated protein kinase catalytic subunit alpha-1 (Homo sapiens), sequence (Q13131 whole entry, looked up): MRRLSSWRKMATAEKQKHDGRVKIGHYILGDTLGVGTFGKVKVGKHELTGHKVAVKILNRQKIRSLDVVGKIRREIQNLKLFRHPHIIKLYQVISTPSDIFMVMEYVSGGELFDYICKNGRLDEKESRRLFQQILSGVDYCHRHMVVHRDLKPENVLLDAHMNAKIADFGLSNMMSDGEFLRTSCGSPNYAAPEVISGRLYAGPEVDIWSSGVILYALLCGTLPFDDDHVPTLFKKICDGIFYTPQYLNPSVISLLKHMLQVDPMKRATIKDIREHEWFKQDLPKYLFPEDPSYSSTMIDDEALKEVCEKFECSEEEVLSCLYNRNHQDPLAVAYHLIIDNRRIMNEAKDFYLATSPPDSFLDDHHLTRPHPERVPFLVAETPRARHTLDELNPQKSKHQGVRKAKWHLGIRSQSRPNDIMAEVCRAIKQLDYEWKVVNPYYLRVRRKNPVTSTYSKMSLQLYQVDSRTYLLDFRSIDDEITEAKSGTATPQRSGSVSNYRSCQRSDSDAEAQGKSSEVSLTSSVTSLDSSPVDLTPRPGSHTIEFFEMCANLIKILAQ

[9] = target: 5'-AMP-activated protein kinase catalytic subunit alpha-1 (Homo sapiens) (UniProt Q13131); conditions: at 1 µM
[10] = target: 5'-AMP-activated protein kinase catalytic subunit alpha-2 (Homo sapiens) (UniProt P54646); conditions: at 0.1 µM
5'-AMP-activated protein kinase catalytic subunit alpha-2 (Homo sapiens), sequence (P54646 whole entry, looked up): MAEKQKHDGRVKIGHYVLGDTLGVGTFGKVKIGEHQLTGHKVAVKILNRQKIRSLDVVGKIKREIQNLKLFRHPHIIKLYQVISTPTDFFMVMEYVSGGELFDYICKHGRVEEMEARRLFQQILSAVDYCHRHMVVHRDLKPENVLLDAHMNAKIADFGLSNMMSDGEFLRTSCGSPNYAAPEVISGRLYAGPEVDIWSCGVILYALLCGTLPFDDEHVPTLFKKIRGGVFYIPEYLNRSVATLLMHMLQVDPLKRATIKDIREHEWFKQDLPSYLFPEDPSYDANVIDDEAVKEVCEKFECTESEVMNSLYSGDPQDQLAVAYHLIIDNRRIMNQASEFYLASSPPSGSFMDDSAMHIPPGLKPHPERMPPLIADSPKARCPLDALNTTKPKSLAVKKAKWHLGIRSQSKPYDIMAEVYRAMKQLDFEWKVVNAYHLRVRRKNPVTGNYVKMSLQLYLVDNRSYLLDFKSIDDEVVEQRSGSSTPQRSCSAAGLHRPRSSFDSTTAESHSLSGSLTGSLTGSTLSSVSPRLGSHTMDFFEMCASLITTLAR

[11] = target: 5'-AMP-activated protein kinase catalytic subunit alpha-2 (Homo sapiens) (UniProt P54646); conditions: at 1 µM
[12] = target: T4, NUAK family SNF1-like kinase 1 (Homo sapiens) (UniProt O60285); conditions: at 1 µM
T4 sequence (whole entry): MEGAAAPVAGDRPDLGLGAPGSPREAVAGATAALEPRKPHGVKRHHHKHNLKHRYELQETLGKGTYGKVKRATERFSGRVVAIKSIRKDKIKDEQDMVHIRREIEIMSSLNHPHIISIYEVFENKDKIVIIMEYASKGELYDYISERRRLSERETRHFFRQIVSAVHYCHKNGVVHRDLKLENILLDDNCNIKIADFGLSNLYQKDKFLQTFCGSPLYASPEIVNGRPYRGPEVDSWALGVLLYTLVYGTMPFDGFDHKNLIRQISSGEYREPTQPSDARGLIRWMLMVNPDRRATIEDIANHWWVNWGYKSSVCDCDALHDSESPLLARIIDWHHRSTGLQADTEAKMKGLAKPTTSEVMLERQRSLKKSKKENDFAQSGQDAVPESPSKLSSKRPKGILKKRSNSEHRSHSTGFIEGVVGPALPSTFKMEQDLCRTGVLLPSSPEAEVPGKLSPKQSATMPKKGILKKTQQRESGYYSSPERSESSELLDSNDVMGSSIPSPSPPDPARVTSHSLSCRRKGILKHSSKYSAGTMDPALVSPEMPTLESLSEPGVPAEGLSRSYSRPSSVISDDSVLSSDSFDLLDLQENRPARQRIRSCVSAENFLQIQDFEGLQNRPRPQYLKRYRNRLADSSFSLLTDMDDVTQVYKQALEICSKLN

[13] = target: T5, Serine/threonine-protein kinase BRSK1 (Homo sapiens) (UniProt Q8TDC3); conditions: at 0.1 µM
T5 sequence (whole entry): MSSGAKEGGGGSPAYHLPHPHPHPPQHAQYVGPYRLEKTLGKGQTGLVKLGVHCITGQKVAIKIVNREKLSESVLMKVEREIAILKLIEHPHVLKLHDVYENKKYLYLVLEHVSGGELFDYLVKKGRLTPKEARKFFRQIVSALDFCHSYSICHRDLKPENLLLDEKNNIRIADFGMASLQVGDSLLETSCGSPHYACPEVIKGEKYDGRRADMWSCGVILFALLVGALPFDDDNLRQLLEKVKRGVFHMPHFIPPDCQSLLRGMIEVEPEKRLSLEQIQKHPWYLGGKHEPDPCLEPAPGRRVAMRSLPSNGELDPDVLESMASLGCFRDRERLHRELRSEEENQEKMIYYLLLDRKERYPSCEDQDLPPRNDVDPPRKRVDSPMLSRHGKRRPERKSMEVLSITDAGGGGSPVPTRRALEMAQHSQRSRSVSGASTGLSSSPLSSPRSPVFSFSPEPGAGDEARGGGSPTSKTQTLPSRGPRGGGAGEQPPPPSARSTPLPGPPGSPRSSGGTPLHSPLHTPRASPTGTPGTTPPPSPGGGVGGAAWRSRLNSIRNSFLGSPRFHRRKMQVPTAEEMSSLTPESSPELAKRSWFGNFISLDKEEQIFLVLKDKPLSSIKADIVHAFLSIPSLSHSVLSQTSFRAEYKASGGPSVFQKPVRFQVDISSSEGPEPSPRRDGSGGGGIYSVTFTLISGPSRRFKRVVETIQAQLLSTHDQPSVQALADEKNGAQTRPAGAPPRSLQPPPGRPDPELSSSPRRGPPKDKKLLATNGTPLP

[14] = target: T5, Serine/threonine-protein kinase BRSK1 (Homo sapiens); conditions: at 1 µM
[15] = target: T6, Serine/threonine-protein kinase BRSK2 (Homo sapiens) (UniProt Q8IWQ3); conditions: at 0.1 µM
T6 sequence (whole entry): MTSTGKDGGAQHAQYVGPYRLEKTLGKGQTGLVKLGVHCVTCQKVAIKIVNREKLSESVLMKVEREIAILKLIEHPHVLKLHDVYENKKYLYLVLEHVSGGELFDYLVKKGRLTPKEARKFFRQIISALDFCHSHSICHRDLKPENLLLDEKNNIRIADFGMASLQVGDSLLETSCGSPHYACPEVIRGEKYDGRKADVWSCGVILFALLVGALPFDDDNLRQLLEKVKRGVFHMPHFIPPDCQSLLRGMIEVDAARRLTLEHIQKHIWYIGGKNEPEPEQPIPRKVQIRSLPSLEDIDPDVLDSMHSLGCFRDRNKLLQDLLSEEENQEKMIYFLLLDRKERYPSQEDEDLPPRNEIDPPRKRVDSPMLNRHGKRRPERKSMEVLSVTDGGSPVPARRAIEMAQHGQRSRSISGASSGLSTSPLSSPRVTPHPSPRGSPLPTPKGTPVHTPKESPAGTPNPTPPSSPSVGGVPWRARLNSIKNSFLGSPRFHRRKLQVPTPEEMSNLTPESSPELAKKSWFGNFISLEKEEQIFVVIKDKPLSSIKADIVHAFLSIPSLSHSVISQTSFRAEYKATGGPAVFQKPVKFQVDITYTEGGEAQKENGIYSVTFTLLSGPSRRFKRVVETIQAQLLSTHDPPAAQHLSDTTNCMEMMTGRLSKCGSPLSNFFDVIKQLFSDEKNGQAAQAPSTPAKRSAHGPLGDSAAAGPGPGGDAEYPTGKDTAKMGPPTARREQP

[16] = target: T6, Serine/threonine-protein kinase BRSK2 (Homo sapiens); conditions: at 1 µM
[17] = target: Calcium/calmodulin-dependent protein kinase type 1D (Homo sapiens) (UniProt Q8IU85); conditions: at 0.1 µM
Calcium/calmodulin-dependent protein kinase type 1D (Homo sapiens), sequence (Q8IU85 whole entry, looked up): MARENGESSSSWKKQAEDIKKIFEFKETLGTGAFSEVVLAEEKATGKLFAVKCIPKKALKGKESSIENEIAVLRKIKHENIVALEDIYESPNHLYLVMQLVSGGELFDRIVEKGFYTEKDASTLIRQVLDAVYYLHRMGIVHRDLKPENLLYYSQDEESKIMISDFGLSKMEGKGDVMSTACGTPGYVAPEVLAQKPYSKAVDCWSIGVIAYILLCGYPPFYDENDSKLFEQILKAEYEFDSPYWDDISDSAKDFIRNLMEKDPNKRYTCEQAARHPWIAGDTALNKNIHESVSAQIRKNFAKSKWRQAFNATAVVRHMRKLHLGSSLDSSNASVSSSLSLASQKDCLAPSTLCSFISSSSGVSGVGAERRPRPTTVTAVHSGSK

[18] = target: Calcium/calmodulin-dependent protein kinase type 1D (Homo sapiens) (UniProt Q8IU85); conditions: at 1 µM
[19] = target: Calcium/calmodulin-dependent protein kinase type II subunit alpha (Homo sapiens) (UniProt Q9UQM7); conditions: at 0.1 µM;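 note: reported values are averages (mean inhibition of CAMK2A)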
Calcium/calmodulin-dependent protein kinase type II subunit alpha (Homo sapiens), sequence (Q9UQM7 whole entry): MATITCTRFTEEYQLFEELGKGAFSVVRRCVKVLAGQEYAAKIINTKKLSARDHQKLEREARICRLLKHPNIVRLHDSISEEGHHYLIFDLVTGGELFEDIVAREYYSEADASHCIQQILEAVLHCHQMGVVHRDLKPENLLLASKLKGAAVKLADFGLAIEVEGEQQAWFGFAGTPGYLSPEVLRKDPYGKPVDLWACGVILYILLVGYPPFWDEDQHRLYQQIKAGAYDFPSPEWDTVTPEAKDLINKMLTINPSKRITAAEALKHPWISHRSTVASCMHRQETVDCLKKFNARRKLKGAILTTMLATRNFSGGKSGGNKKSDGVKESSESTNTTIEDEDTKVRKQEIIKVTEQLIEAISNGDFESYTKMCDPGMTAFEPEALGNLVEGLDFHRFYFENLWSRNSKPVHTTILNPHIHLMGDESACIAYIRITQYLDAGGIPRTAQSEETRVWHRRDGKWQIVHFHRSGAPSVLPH

[20] = target: T4, NUAK family SNF1-like kinase 1 (Homo sapiens); conditions: at 0.1 µM

Ribosomal protein S6 kinase alpha-6 (Homo sapiens), sequence (Q9UK32 whole entry): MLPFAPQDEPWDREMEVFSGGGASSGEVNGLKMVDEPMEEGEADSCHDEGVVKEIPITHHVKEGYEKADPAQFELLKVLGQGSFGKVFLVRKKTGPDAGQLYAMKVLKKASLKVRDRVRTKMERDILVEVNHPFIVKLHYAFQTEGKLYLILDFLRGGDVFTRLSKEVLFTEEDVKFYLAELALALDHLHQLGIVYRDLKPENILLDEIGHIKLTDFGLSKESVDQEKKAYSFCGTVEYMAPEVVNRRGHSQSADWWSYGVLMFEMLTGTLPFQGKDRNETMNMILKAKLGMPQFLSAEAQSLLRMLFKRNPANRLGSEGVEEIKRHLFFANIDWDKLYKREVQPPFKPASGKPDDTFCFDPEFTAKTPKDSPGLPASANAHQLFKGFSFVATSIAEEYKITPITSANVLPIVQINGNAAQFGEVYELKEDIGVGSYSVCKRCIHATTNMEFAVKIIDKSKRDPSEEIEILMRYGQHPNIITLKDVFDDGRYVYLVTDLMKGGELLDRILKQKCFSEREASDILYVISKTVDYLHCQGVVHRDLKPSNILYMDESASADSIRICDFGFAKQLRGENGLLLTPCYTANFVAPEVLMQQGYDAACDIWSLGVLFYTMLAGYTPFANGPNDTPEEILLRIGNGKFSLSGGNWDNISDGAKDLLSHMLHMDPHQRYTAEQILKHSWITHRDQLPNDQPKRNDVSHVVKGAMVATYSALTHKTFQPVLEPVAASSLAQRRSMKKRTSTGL

| Compound | inhibition [1] [%] | inhibition [2] [%] | inhibition [3] [%] | inhibition [4] [%] | inhibition [5] [%] | inhibition [6] [%] | inhibition [7] [%] | inhibition [8] [%] | inhibition [9] [%] | inhibition [10] [%] | inhibition [11] [%] | inhibition [12] [%] | inhibition [13] [%] | inhibition [14] [%] | inhibition [15] [%] | inhibition [16] [%] | inhibition [17] [%] | inhibition [18] [%] | inhibition [19] [%] | inhibition [20] [%] |
| --- | --- | --- | --- | --- | --- | --- | --- | --- | --- | --- | --- | --- | --- | --- | --- | --- | --- | --- | --- | --- |
| CNC(=O)c1cncc(/C=C/c2c(Cl)cccc2Cl)c1 | 1.63 | -0.87 | -0.45 | 0.49 | 0.48 | 1.43 | 2.18 | 2.85 | 3.59 | 6.15 | 1.77 | 7.27 | 4.16 | 7.3 | 1.54 | 9.33 | -0.35 | 2.1 | 3 |  |
| COc1ccccc1Nc1ncc(-c2ccccc2)o1 | 0.95 | 2.95 | 4.31 | 5.64 | 0.66 | 4.99 | 3.37 | 1.74 | 3.31 | 3.16 | 4.09 | -4.21 | -0.58 | 3.87 | 2.96 | 4.49 | -0.11 | -0.14 | 3.16 | -0.18 |
| [O-][S+]1CCN(Cc2ccc(-c3ccc4ncnc(Nc5ccc(OCc6ccccc6)c(F)c5)c4c3)o2)CC1 | 0.29 | 1.32 | 0.95 | 1.18 | -1.29 | 0.74 | 2.23 | 0.77 | -0.08 | 0.83 |  | 2.16 | 3.74 | 5.47 | 4.69 | 5.63 | -0.91 | 1.4 | 1.36 | 1.72 |
| Nc1nc(-c2ccccn2)c(-c2ccc3ncccc3n2)s1 | 0.55 | 4.14 | 2.85 | 0.04 | 1.55 | 2.89 | 1.48 | 0.55 | 2.96 |  | 3.76 | 5.19 | -0.41 | 2.4 | 0.9 | 3.83 | -0.97 | 0.3 | 1.9 | 4.24 |
